Source: PubChem (several laboratories)
This is a sample that favours compounds with a hit; in the whole collection about 1.4% have one here.
PrP UTR inh = inhibition of PrP 5' UTR reporter expression. inhibition, % (no concentration beside the values). cell-based PrP 5' UTR mRNA reporter, plate reader. 0.35% of 340,000 active; in the data active means inhibition above about 52%; further: 0 = median of the neutral control wells
RecA splice inh = blocks M. tuberculosis RecA intein splicing; P9WHJ3; cell-free RecA intein splicing, fluorescence; inhibition, % (test concentration not listed); 0.75% of 290,000 active; AID 2221; in the data active means inhibition above about 30%;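 further: 0% = vehicle wells and 100% = reference inhibitor control wells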
Target sequence (P9WHJ3 whole entry, looked up, canonical isoform): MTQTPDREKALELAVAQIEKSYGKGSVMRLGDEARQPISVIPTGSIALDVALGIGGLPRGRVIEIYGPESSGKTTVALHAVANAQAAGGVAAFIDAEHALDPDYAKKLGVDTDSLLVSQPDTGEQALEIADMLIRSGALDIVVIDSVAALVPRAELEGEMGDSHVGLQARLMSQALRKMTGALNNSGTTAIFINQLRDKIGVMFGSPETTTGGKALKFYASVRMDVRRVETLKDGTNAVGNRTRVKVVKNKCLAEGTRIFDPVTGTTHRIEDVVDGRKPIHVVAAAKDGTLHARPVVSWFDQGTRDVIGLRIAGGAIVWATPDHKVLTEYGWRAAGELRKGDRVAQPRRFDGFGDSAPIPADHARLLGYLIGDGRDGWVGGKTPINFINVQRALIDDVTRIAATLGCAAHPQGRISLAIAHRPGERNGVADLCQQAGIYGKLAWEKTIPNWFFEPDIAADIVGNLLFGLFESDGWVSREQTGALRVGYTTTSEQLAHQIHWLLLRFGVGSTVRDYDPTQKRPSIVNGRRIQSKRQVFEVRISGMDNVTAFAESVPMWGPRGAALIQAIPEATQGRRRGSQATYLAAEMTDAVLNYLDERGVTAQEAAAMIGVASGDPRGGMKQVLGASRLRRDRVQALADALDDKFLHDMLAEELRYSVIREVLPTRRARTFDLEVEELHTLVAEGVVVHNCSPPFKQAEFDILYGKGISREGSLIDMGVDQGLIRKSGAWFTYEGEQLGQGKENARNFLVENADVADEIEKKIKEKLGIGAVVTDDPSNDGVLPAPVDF
SARS 3CLpro inh-1 = SARS-CoV 3CLpro protease inhibition | 0.14% of 290,000 active | P0C6X7 | inhibition, % at 6 µM | recombinant SARS-CoV 3CLpro, quenched FRET peptide cleavage; in the data active means inhibition above about 12%
PrPC surface inh = cell surface PrPC inhibition, primary TR-FRET screen; inhibition, % at 13.8 µM; P04156; TR-FRET read-out; 0.43% of 370,000 active; in the data active means inhibition above about 24%; further: 0% = median of the test wells and 100% = reference compound wells
Mtb hypoxia rep = Mtb hypoxia fluorescent reporter inhibition; AID 1159583; M. tuberculosis hypoxia-regulated fluorescent reporter, fluorescence; fluorescence inhibition, % (test concentration not listed); 0.1% of 300,000 active; in the data active means fluorescence inhibition mostly above about 23%, no sharp cut-off; inactive means mostly below about 17%
BJeLR viability = kills HRASV12-expressing BJeLR cells. BJeLR (HRASV12) viability, CellTiter-Glo ATP luminescence, 48 h. 0.17% of 300,000 active. inhibition, % (test concentration not listed); in the data active means inhibition above about 50%
SARS 3CLpro inh-2 = SARS 3CLpro inhibition, confirmation assay | shares compounds with SARS 3CLpro inh-1 | 36% of 380 active | inhibition, % at 6 µM | QFRET protease activity assay | AID 1879; in the data active means inhibition above about 13%
Active calls of the source: *; · = not tested or not shown.

SMILES	PrP UTR inh	RecA splice inh	SARS 3CLpro inh-1	PrPC surface inh	Mtb hypoxia rep	BJeLR viability	SARS 3CLpro inh-2
O=C(O)c1cccc(NC(=S)NC(=O)C(c2ccccc2)c2ccccc2)c1	-13	7	14*	-4	·	0	8
O=S(=O)(NN=Cc1ccccc1OCc1ccc(Cl)cc1)c1ccccc1	·	·	·	·	12	·	·
O=C(O)c1ccccc1O	5	-2	-5	4	19	-9	·
CC(NC(=O)/C(C#N)=C/c1ccco1)c1ccccc1 (stereo not given)	-22	2	1	1	2	9	·
CC(C)C[C@H](NC(=O)c1[nH]cnc1C(=O)N[C@@H](Cc1ccccc1)C(=O)OCc1ccccc1)C(=O)OC(C)(C)C	-16	1	13*	7	·	8	6
CCOC1OC(C(=O)NCc2ccccc2)=CC(c2csc3ccccc23)C1CCCO (stereo not given)	·	·	·	·	3	·	·
O=C(Oc1ccc2cccc(OC(=O)N3CCOCC3)c2c1)N1CCOCC1	-6	0	13*	1	·	5	-1
COc1ccc(C2C(C#N)=C(N)OC3=C2C(=O)CCC3)cc1Cn1nc(C)c([N+](=O)[O-])c1C (stereo not given)	-6	4	1	3	2	6	·
O=C(CSc1nnc(-c2ccncc2)o1)Nc1cc(F)ccc1F	-80	·	·	-5	4	·	·
CC(C)C[C@H](NC(=O)c1nc[nH]c1C(=O)NCc1ccc(CNC(=O)OC(C)(C)C)cc1)C(=O)OC(C)(C)C	5	1	14*	-3	·	-7	13*
CC1=NNC(=O)C1CCC(=O)N/N=C/c1ccc(C)cc1 (stereo not given)	·	-4	1	3	·	8	·
Cc1ccc(C(=O)Oc2cccc(NC(=O)c3ccccc3)c2)cc1C	-16	15	5	-1	-4	10	·
CCCCCn1c(CN2CCN(Cc3ccccc3)CC2)nc2c1c(=O)[nH]c(=O)n2C	4	-1	13*	-10	1	-3	2
CN(C)c1nc(N)nc(-c2nc3ccccc3s2)n1	-58	-1	13*	-5	16	-6	-6
COc1c(Cl)cc(C(=O)NN)cc1Cl	-6	9	16*	3	7	0	17*
COC(=O)C1=C(c2ccc(OCc3ccccc3)cc2)CC2CCC1N2C(=O)NCc1cccc(OC)c1 (stereo not given)	·	·	·	·	-7	·	·
COC(=O)C(C(=O)OC)C(CC(=O)c1ccc(C)cc1)c1cc(OC)c(OC)c(OC)c1 (stereo not given)	-18	1	-2	-2	5	-3	·
CSc1cccc(NC(=O)Cc2ccccc2[N+](=O)[O-])c1	-4	2	14*	-1	-5	-4	6
COc1ccc(C2CC(=O)C=C(c3cc(Cl)ccc3C)C2)cc1 (stereo not given)	·	·	·	·	7	·	·
O=C(Cn1nnc2ccccc21)c1ccc(Br)cc1	-15	8	57*	2	-6	13	55*
COc1cc(C=NNC(=O)C2COc3ccccc3O2)cc(OC)c1OC (stereo not given)	·	·	·	·	7	·	·
O=C(/C=C/c1c(F)cccc1Cl)Nc1cccnc1	-72	·	20*	-5	12	-5	16*
ON=Cc1ccc2ccccc2n1	·	·	·	·	12	·	·
COc1ccc(C(C(=O)NCC2CCCO2)N(C(=O)Cn2nnc3ccccc32)c2ccc(NC(C)=O)cc2)c(OC)c1 (stereo not given)	-15	-4	18*	-5	6	2	11
COc1cc(C(=O)Nc2ccc(N3CCN(C(=O)c4ccc(C)cc4)CC3)cc2)cc(OC)c1OC	-16	-2	14*	-4	4	-2	0
SMILES	PrP UTR inh	RecA splice inh	SARS 3CLpro inh-1	PrPC surface inh	Mtb hypoxia rep	BJeLR viability	SARS 3CLpro inh-2
CCOC(=O)c1c(C)[nH]c(C(=O)OCC(=O)Nc2sc(C(=O)N(C)C)c(C)c2C(=O)OCC)c1C	-9	-1	·	6	4	-5	·
Oc1ccccc1C=Nn1cnnc1	·	·	·	·	-19	·	·
Cc1ccc2[nH]c3c(c2c1)CN(C(=O)CN1c2ccc(F)cc2CCC1C)CC3 (stereo not given)	-10	2	44*	-4	2	0	28*
CN(C)CCn1nnnc1SCC1=C(C(=O)O)N2C(=O)C(NC(=O)Cc3csc(N)n3)C2SC1 (stereo not given)	·	·	·	·	22	·	·
CCOC(=O)c1c(C)oc2c1c1c(c3ccccc32)OCN(Cc2ccccn2)C1	-82	1	13*	-12	-12	4	-3
COc1cc(NC(=O)C2CC(c3cccc(Br)c3)=NO2)cc(OC)c1OC (stereo not given)	-13	·	13*	10	-7	-1	2
O=C(NN=Cc1ccc([N+](=O)[O-])s1)C(O)c1ccccc1 (stereo not given)	·	·	·	·	13	·	·
